The panel holds about 83,000 compounds, 20% with a hit somewhere; the sample as a whole holds those more often.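 Cells were grown in 96-well plates and exposed to the test compound at a single concentration for 48 hours; results are reported as percent growth, with values below 10 considered active.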 Unmarked numbers belong to inactive results. Calls of active or inactive are those of the source.
How the values were obtained:
Experiment in all cases: NCI-60 one-dose screen, 48 h (100 = growth as untreated, 0 = no growth, -100 = all killed)
Settings in all cases: 10 µM unless noted
NCI-H23 lung = test system: NCI-H23 lung
NCI-H226 lung = test system: NCI-H226 lung
NCI-H322M lung = test system: NCI-H322M lung
HOP-62 NSCLC = test system: HOP-62 NSCLC
HOP-92 NSCLC = test system: HOP-92 NSCLC
NCI-H522 lung = test system: NCI-H522 lung
A549/ATCC NSCLC = test system: A549/ATCC NSCLC
786-0 renal = test system: 786-0 renal
COLO 205 colon = test system: COLO 205 colon
DU-145 prostate = test system: DU-145 prostate
K-562 leukemia = test system: K-562 leukemia
MALME-3M melanoma = test system: MALME-3M melanoma
MDA-MB-231 breast = test system: MDA-MB-231 breast
RXF 393 renal = test system: RXF 393 renal
SF-268 CNS = test system: SF-268 CNS
SF-295 CNS = test system: SF-295 CNS
SF-539 CNS = test system: SF-539 CNS
UACC-257 melanoma = test system: UACC-257 melanoma
M14 melanoma = test system: M14 melanoma
NCI-H460 lung = test system: NCI-H460 lung

SMILES	growth (NCI-H23 lung)	growth (NCI-H226 lung)	growth (NCI-H322M lung)	growth (HOP-62 NSCLC)	growth (HOP-92 NSCLC)	growth (NCI-H522 lung)	growth (A549/ATCC NSCLC)	growth (786-0 renal)	growth (COLO 205 colon)	growth (DU-145 prostate)	growth (K-562 leukemia)	growth (MALME-3M melanoma)	growth (MDA-MB-231 breast)	growth (RXF 393 renal)	growth (SF-268 CNS)	growth (SF-295 CNS)	growth (SF-539 CNS)	growth (UACC-257 melanoma)	growth (M14 melanoma)	growth (NCI-H460 lung) [%]
CC(=O)O[C@H]1CC[C@]2(C)[C@H]3CC=C4[C@@H]5CC(C)(C)CC[C@]5(C(=O)NCCNCCN)CC[C@@]4(C)[C@]3(C)CC[C@H]2C1(C)C	70.1%	73.5%	67.3%	-86.7% (active)	-45.3% (active)	-86.9% (active)	-71.1% (active)	-95.3% (active)	-92.7% (active)	-45.3% (active)	-47.2% (active)	-71.2% (active)	-66.5% (active)	44.9%	74.3%	92.8%	70.3%	-42.3% (active)	-81.4% (active)	–
C/C1=C\CC[C@@]2(C)O[C@H]2[C@H]2OC(=O)C(CN3CCN(CC4C(=O)O[C@H]5[C@H]4CC/C(C)=C/CC[C@@]4(C)O[C@@H]54)CC3)[C@@H]2CC1 (some centres not stated)	98.5%	99.2%	99.3%	107%	100%	33.4%	93.5%	109%	98.2%	60.6%	–	101%	87.1%	94.6%	104%	103%	90.5%	83.5%	93.1%	–
Clc1ccc2c(NCCCCNc3nc(N4CCCCC4)nc4ccccc34)ccnc2c1	53.1%	35.8%	6.86% (active)	-11.1% (active)	-35.3% (active)	-18.6% (active)	16.2%	-90.3% (active)	-64.5% (active)	27.6%	–	-81.8% (active)	-51.3% (active)	-62.8% (active)	19.9%	-54.8% (active)	-86.7% (active)	-83.5% (active)	-84.6% (active)	–
COc1cccc(/C=N/NC(=O)c2ccccc2Nc2ccnc(C(F)(F)F)c2)c1O	30.8%	-20.2% (active)	17.4%	-6.28% (active)	29.4%	18.6%	14.3%	-2.01% (active)	2.9% (active)	22.8%	33.7%	1.24% (active)	42.6%	21%	18.9%	18.6%	0.849% (active)	8.18% (active)	-30.1% (active)	–
COc1ccc(S(=O)(=O)N2CCCCC2)cc1NC(=O)c1[nH]c(C)c2c1CCCCC2=O	26%	46.2%	31.8%	26%	26.9%	7.18% (active)	28.2%	32.3%	22.9%	61.5%	22%	45.2%	29.1%	3.54% (active)	48.1%	23.9%	24.9%	32%	36%	–
CN(C)[C@@H]1C(=O)C(C(=O)NCc2nc3[nH]cnc(=S)c3[nH]2)=C(O)[C@@]2(O)C(=O)C3=C(O)c4c(O)cccc4[C@@](C)(O)[C@H]3C[C@@H]12	58.7%	49.5%	37.9%	18.4%	25.2%	33.3%	101%	19.6%	88%	42.6%	–	69.4%	47.5%	–	76.1%	27.1%	31.8%	–	9.8% (active)	63.8
CC(C)CC1C(=O)N2CCC[C@H]2C2(O)O[C@](NC(=O)C3C=C4c5cccc6[nH]c(Br)c(c56)C[C@H]4N(C)C3)(C(C)C)C(=O)N12 (some centres not stated)	71.1%	59.5%	71.8%	82.7%	66.1%	53.5%	37.9%	–	47.9%	83.6%	34.5%	74.7%	46.3%	36.8%	55.8%	–	73.6%	51%	66.3%	57.2
CCOC(=O)c1csc(NC(=O)COc2cccc(/C=C3\CSc4ccccc4C3=O)c2)n1	9.12% (active)	98.1%	97.1%	80.1%	-79.1% (active)	-39.2% (active)	97.2%	87.1%	87.9%	87.1%	-64.3% (active)	-52.6% (active)	59.2%	64.9%	-37.2% (active)	93.7%	-89.1% (active)	84.5%	-58.5% (active)	–

From PubChem BioAssay (NCI)
